Results reported in PMC11062922 (Nature Chemical Biology, 2023).

Experiments:
Parameters in all cases: species or system human, MV4-11 + K-562 + COLO205 + SK-N-BE2 + OVCAR-8
ADRBK1 = details: read-out: apparent Kd; compound concentrations: 100 nM and 1000 nM (sheet 'Samples'), CATDS: 2.1593661333857501E-2; n = 1
AKT3 = details: read-out: apparent Kd; compound concentrations: 100 nM and 1000 nM (sheet 'Samples'), CATDS: 1.9200970976664199E-2; n = 1
CDC42BPA = details: read-out: apparent Kd; compound concentrations: 100 nM and 1000 nM (sheet 'Samples'), CATDS: 2.9889506530370698E-2; n = 1
CDC42BPB = details: read-out: apparent Kd; compound concentrations: 100 nM and 1000 nM (sheet 'Samples'), CATDS: 7.2209321727509101E-2; n = 1
CDC42BPG = details: read-out: apparent Kd; compound concentrations: 100 nM and 1000 nM (sheet 'Samples'), CATDS: 5.7260921277851103E-2; n = 1
CDKL5 = details: read-out: apparent Kd; compound concentrations: 100 nM and 1000 nM (sheet 'Samples'), CATDS: 3.0884187274208798E-2; n = 1
CHEK1 = details: read-out: apparent Kd; compound concentrations: 100 nM and 1000 nM (sheet 'Samples'), CATDS: 4.9980963828105997E-2; n = 1
JAK2 = details: read-out: apparent Kd; compound concentrations: 100 nM and 1000 nM (sheet 'Samples'), CATDS: 2.4440515668024899E-2; n = 1
NUAK1 = details: read-out: apparent Kd; compound concentrations: 100 nM and 1000 nM (sheet 'Samples'), CATDS: 4.1044446827870798E-2; n = 1
NUAK2 = details: read-out: apparent Kd; compound concentrations: 100 nM and 1000 nM (sheet 'Samples'), CATDS: 3.8421609760156301E-2; n = 1
PKN1 = details: read-out: apparent Kd; compound concentrations: 100 nM and 1000 nM (sheet 'Samples'), CATDS: 3.7942588141146198E-2; n = 1
PKN2 = details: read-out: apparent Kd; compound concentrations: 100 nM and 1000 nM (sheet 'Samples'), CATDS: 2.7249776498222002E-2; n = 1
PKN3 = details: read-out: apparent Kd; compound concentrations: 100 nM and 1000 nM (sheet 'Samples'), CATDS: 1.9288035237500001E-2; n = 1
PRKAA1 = details: read-out: apparent Kd; compound concentrations: 100 nM and 1000 nM (sheet 'Samples'), CATDS: 2.2574550296483802E-2; n = 1
PRKAA2 = details: read-out: apparent Kd; compound concentrations: 100 nM and 1000 nM (sheet 'Samples'), CATDS: 1.9838935716802002E-2; n = 1
PRKACA = details: read-out: apparent Kd; compound concentrations: 100 nM and 1000 nM (sheet 'Samples'), CATDS: 9.6222688341774595E-2; n = 1
PRKACB = details: read-out: apparent Kd; compound concentrations: 100 nM and 1000 nM (sheet 'Samples'), CATDS: 7.2959241198541205E-2; n = 1
PRKAG1 = details: read-out: apparent Kd; compound concentrations: 100 nM and 1000 nM (sheet 'Samples'), CATDS: 2.1564965270821398E-2; n = 1
PRKAG2 = details: read-out: apparent Kd; compound concentrations: 100 nM and 1000 nM (sheet 'Samples'), CATDS: 2.8394039575996899E-2; n = 1
PRKCA = details: read-out: apparent Kd; compound concentrations: 100 nM and 1000 nM (sheet 'Samples'), CATDS: 4.1441031849898502E-2; n = 1
PRKCB = details: read-out: apparent Kd; compound concentrations: 100 nM and 1000 nM (sheet 'Samples'), CATDS: 3.5643049371418899E-2; n = 1
PRKCD = details: read-out: apparent Kd; compound concentrations: 100 nM and 1000 nM (sheet 'Samples'), CATDS: 5.5614379812914103E-2; n = 1
PRKCQ = details: read-out: apparent Kd; compound concentrations: 100 nM and 1000 nM (sheet 'Samples'), CATDS: 6.3184001345655702E-2; n = 1
PRKD2 = details: read-out: apparent Kd; compound concentrations: 100 nM and 1000 nM (sheet 'Samples'), CATDS: 1.9916010120102301E-2; n = 1
PRKG1 = details: read-out: apparent Kd; compound concentrations: 100 nM and 1000 nM (sheet 'Samples'), CATDS: 8.1540237220624201E-2; n = 1
PRKX = details: read-out: apparent Kd; compound concentrations: 100 nM and 1000 nM (sheet 'Samples'), CATDS: 3.8731961225305901E-2; n = 1
ROCK1 = details: read-out: apparent Kd; compound concentrations: 100 nM and 1000 nM (sheet 'Samples'), CATDS: 7.2769225266658799E-2; n = 1
ROCK2 = details: read-out: apparent Kd; compound concentrations: 100 nM and 1000 nM (sheet 'Samples'), CATDS: 5.7736516058252897E-2; n = 1
RPS6KA5 = details: read-out: apparent Kd; compound concentrations: 100 nM and 1000 nM (sheet 'Samples'), CATDS: 2.03243213098795E-2; n = 1
RPS6KB1 = details: read-out: apparent Kd; compound concentrations: 100 nM and 1000 nM (sheet 'Samples'), CATDS: 4.2911282581945501E-2; n = 1
ADK = details: read-out: apparent Kd; compound concentrations:100 nM and 1000 nM (sheet 'Samples'); n = 1

COc1ccc(O)c(C(=O)c2ccc(C(=O)N[C@@H]3CCCNC[C@H]3NC(=O)c3ccncc3)cc2)c1F.Cl [RO4367842-001]
potency estimated from few doses (ADRBK1): 587 nM
potency estimated from few doses (AKT3): 1460 nM
potency estimated from few doses (CDC42BPA): 129 nM
potency estimated from few doses (CDC42BPB): 17.2 nM
potency estimated from few doses (CDC42BPG): 25.7 nM
potency estimated from few doses (CDKL5): 115 nM
potency estimated from few doses (CHEK1): 33.5 nM
potency estimated from few doses (JAK2): 294 nM
potency estimated from few doses (NUAK1): 51.7 nM
potency estimated from few doses (NUAK2): 60.9 nM
potency estimated from few doses (PKN1): 62.9 nM
potency estimated from few doses (PKN2): 182 nM
potency estimated from few doses (PKN3): 1400 nM
potency estimated from few doses (PRKAA1): 448 nM
potency estimated from few doses (PRKAA2): 1090 nM
potency estimated from few doses (PRKACA): 11.1 nM
potency estimated from few doses (PRKACB): 17 nM
potency estimated from few doses (PRKAG1): 592 nM
potency estimated from few doses (PRKAG2): 155 nM
potency estimated from few doses (PRKCA): 50.5 nM
potency estimated from few doses (PRKCB): 74.4 nM
potency estimated from few doses (PRKCD): 27.2 nM
potency estimated from few doses (PRKCQ): 21.6 nM
potency estimated from few doses (PRKD2): 1050 nM
potency estimated from few doses (PRKG1): 14.2 nM
potency estimated from few doses (PRKX): 59.6 nM
potency estimated from few doses (ROCK1): 17 nM
potency estimated from few doses (ROCK2): 25.4 nM
potency estimated from few doses (RPS6KA5): 897 nM
potency estimated from few doses (RPS6KB1): 46.5 nM

CC(=O)N[C@@H](Cc1ccc(OP(=O)(O)O)cc1)C(=O)N[C@H]1CCC(=O)N2CCC[C@@H](C(=O)NCc3ccc(O)cc3)N2C1=O [RO0324381-000]
potency estimated from few doses (ADK): 1270 nM
